According to PubChem BioAssay (Tox21):
“And” between values parts separate entries of the source, which are not always exact repeats. Equal values may be shown once. Inconclusive results are not listed. Where a structure was tested more than once in an assay, its records may differ in their call. The source made the active and inactive calls. Unless noted, calls follow the shape of the dose curve; as a rule, active = well fitted curve in the direction sought with a large enough effect in the repeat runs; inconclusive = weak or mixed curves; inactive = no such curve, though single readings can be large; an effect the other way counts as inactive or inconclusive.

Legend:
[1] = qHTS assay to identify small molecule antagonists of the thyroid receptor (TR) signaling pathway - cell viability counter screen (AID 743064); also: nearly all actives have a fitted effect of over 50% in size; also: potency is read from the fitted curve at half-maximal effect
How it was run: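 GH3.TRE-Luc rat pituitary cells carrying a TRE-luciferase reporter were treated with compound plus 1 nM T3 (final) for 23.5 h at 37 °C. Viability was then read in the same wells by CellTiter-Fluor fluorescence after a further 30 min.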

[2] = test system: thyroid hormone receptor (rat, GH3 cells); test: qHTS assay to identify small molecule agonists of the thyroid receptor (TR) signaling pathway (AID 743066; calls by dose curve)
[3] = qHTS assay to identify small molecule antagonists of the estrogen receptor alpha (ER-alpha) signaling pathway - cell viability counter screen (AID 743074; calls by dose curve; also: nearly all actives have a fitted effect of over 45% in size)
[4] = biological target: Estrogen receptor (Homo sapiens) (UniProt P03372); test: qHTS assay to identify small molecule agonists of the estrogen receptor alpha (ER-alpha) signaling pathway (AID 743075; calls by dose curve)
Estrogen receptor (Homo sapiens), sequence (P03372 whole entry, looked up): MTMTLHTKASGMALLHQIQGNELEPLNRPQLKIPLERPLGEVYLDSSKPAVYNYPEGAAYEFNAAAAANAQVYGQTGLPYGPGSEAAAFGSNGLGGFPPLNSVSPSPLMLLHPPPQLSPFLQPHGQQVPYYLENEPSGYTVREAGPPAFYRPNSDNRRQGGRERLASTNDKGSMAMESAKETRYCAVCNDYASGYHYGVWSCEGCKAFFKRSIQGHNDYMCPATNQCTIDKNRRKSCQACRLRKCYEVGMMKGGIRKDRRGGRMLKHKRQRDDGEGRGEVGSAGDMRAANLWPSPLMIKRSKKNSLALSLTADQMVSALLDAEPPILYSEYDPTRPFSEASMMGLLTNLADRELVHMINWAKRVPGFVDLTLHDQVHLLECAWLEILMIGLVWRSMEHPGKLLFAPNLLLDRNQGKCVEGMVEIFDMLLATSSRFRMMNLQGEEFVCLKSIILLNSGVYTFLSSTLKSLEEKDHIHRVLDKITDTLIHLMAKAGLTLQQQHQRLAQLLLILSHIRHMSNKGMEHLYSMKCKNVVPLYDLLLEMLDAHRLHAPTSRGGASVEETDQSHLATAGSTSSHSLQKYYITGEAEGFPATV

[5] = biological target: Estrogen receptor (Homo sapiens) (UniProt P03372); test: qHTS assay to identify small molecule agonists of the estrogen receptor alpha (ER-alpha) signaling pathway using the BG1 cell line (AID 743079); also: nearly all actives have a fitted effect of over 20% in size
[6] = qHTS assay to identify small molecule antagonists of the estrogen receptor alpha (ER-alpha) signaling pathway using the BG1 cell line - cell viability counter screen (AID 743081);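 also: compound given together with 17beta-estradiol as the ER stimulus; nearly all actives have a fitted effect of over 45% in size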; also: potency is read from the fitted curve at half-maximal effect; as to activity change, negative = cytotoxicity: series mostly up to about 70 µM
[7] = qHTS assay to identify aromatase inhibitors - cell viability counter screen (AID 743084);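 also: cells stimulated with testosterone during compound exposure; nearly all actives have a fitted effect of over 55% in size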; also: potency is read from the fitted curve at half-maximal effect
[8] = biological target: Aryl hydrocarbon receptor (Homo sapiens) (UniProt P35869); test: qHTS assay to identify small molecule that activate the aryl hydrocarbon receptor (AhR) signaling pathway (AID 743085); also: nearly all actives have a fitted effect of over 15% in size; also: potency is read from the fitted curve at half-maximal effect;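 as to activation: HG2L7.5c1 human HepG2 liver cells with stably integrated DRE-driven firefly reporter; series mostly up to about 70 µM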
Aryl hydrocarbon receptor (Homo sapiens), sequence (P35869 whole entry, looked up): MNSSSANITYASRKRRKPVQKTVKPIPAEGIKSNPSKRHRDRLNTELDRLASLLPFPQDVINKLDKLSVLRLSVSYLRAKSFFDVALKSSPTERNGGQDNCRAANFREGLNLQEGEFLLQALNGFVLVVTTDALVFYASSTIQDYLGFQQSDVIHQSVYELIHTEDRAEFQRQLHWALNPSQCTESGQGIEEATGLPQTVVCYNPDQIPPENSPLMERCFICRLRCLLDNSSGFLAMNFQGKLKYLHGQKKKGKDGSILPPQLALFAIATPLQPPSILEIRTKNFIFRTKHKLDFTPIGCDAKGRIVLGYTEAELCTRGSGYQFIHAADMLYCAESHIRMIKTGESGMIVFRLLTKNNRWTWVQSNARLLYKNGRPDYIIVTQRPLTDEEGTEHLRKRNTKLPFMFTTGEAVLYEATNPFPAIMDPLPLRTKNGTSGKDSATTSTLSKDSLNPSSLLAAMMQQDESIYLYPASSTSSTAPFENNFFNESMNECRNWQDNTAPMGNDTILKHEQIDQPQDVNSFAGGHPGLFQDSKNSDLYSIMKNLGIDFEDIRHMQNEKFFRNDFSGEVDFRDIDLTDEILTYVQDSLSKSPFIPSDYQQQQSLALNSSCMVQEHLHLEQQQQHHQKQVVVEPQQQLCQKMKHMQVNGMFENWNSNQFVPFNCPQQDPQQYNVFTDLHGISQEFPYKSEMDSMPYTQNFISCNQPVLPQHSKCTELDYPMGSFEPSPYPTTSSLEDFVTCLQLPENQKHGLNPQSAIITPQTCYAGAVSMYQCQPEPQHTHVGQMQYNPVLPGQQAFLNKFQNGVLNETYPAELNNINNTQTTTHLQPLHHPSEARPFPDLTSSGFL
How it was run: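 HepG2 cells (HG2L7.5c1) stably carrying a firefly luciferase reporter driven by 20 dioxin responsive elements were exposed to compound for 24 h at 37C after a 5 h settling period; luminescence rise (ONE-Glo) indicated activation.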

[9] = qHTS assay to identify small molecule that activate the aryl hydrocarbon receptor (AhR) signaling pathway - cell viability counter screen (AID 743086); also: nearly all actives have a fitted effect of over 45% in size; also: potency is read from the fitted curve at half-maximal effect;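 as to viability change, negative = cytotoxic: HepG2 liver cells carrying the AhR DRE luciferase reporter; series mostly up to about 70 µM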
How it was run: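 HepG2-AhR-luc (HG2L7.5c1) cells, 4000/well, were preincubated 5 h at 37C, exposed to compound in qHTS format for 24 hr at 37C, then given CellTiter-Fluor for 30 min; viability was read as fluorescence in the reporter wells.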

[10] = biological target: Peroxisome proliferator-activated receptor gamma (Homo sapiens) (UniProt P37231); test: qHTS assay to identify small molecule agonists of the peroxisome proliferator-activated receptor gamma (PPARg) signaling pathway (AID 743094; active = well fitted activation curve with a large enough effect in the signal ratio in the repeat runs, not every such curve was filed as active; the % refers to the signal ratio)
Peroxisome proliferator-activated receptor gamma (Homo sapiens), sequence (P37231 whole entry, looked up): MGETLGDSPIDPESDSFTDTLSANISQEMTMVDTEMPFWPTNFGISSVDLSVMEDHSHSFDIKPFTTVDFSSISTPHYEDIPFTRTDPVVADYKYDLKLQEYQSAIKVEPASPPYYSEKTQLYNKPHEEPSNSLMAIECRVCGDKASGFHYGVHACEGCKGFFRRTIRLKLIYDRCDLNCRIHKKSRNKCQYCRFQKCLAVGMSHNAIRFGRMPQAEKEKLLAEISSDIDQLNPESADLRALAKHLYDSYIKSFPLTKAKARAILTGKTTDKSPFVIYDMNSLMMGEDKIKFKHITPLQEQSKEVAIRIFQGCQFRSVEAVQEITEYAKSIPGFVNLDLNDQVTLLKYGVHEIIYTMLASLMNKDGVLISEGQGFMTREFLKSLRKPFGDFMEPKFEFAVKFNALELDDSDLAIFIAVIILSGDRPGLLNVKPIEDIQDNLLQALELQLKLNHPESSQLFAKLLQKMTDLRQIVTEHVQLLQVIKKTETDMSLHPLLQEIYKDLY
How it was run: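 Reporter activation was scored by fluorescence of cleaved LiveBLAzer B/G substrate (1 h, room temperature) in PPARg-bla HEK293H cells previously treated 17 h at 37C with DMSO-dissolved compounds.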

[11] = qHTS assay for small molecule activators of the heat shock response signaling pathway (AID 743210; active = well fitted activation curve with a large enough effect in the signal ratio in the repeat runs, with a control signal flat, not every such curve was filed as active; the % refers to the signal ratio;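 also: HeLa cells with beta-lactamase reporter driven by heat shock elements; series mostly up to about 63 µM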)
How it was run: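 Activation of heat shock element-controlled beta-lactamase expression is measured in HeLa cells by LiveBLAzer FRET fluorescence, with compound exposure lasting 5 h at 37 C and substrate loading 2.5 h at room temperature.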

[12] = qHTS assay to identify small molecule antagonists of the estrogen receptor alpha (ER-alpha) signaling pathway using the BG1 cell line (AID 743080; calls by dose curve;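 also: BG1 cells stimulated with 17beta-estradiol alongside compound; series mostly up to about 70 µM; nearly all actives have a fitted effect of over 25% in size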)
How it was run: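 BG1-Luc-4E2 cells (endogenous full-length ER-alpha, stable 4×ERE-luciferase) were starved 5 days in phenol-red-free medium with 10% charcoal-stripped FBS, plated 24 h, then given compound plus 17beta-estradiol for 21.5 h at 37 C; ONE-Glo luminescence read after 30 min.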

[13] = biological target: Aromatase (Homo sapiens) (UniProt P11511); test: qHTS assay to identify aromatase inhibitors (AID 743083); also: nearly all actives have a fitted effect of over 55% in size; also: potency is read from the fitted curve at half-maximal effect; as to activity, negative = inhibition: series mostly up to about 70 µM
Aromatase (Homo sapiens), sequence (P11511 whole entry, looked up): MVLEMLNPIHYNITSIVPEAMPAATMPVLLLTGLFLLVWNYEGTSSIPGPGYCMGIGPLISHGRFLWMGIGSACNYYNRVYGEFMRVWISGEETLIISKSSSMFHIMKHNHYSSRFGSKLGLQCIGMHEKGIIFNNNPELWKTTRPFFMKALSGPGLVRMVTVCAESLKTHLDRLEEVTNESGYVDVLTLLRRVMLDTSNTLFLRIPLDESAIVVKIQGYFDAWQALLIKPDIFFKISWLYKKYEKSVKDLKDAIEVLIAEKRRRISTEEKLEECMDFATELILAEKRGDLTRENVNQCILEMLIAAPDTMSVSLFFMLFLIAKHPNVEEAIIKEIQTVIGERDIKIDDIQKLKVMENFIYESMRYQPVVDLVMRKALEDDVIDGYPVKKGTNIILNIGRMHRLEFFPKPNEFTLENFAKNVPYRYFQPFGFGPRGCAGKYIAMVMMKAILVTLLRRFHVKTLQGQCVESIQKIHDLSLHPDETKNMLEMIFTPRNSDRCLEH

[14] = qHTS assay for small molecule agonists of the antioxidant response element (ARE) signaling pathway (AID 743202; active = well fitted activation curve with a large enough effect in the signal ratio in the repeat runs, not every such curve was filed as active; the % refers to the signal ratio)
How it was run: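 Steps: seed ARE-bla HepG2 cells (2,000/well); incubate 5 h at 37 C; add compounds by pin tool; incubate 16 h at 37 C; add FRET substrate; read fluorescence after 2 h at RT.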

[15] = qHTS assay for small molecule agonists of the antioxidant response element (ARE) signaling pathway - cell viability counter screen (AID 743203; calls by dose curve; also: nearly all actives have a fitted effect of over 55% in size; also: potency is read from the fitted curve at half-maximal effect)
How it was run: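 Viability counter screen: stably transfected ARE-bla HepG2 line, 16 hrs compound exposure at 37C/5% CO2, ATP-based CellTiter-Glo luminescence measured in the reporter wells.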

[16] = qHTS assay for small molecule activators of the heat shock response signaling pathway - cell viability counter screen (AID 743209); also: nearly all actives have a fitted effect of over 50% in size
How it was run: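 Viability of HSE-bla HeLa cells is measured with CellTiter-Glo in the wells already used for the reporter read. Compound exposure lasts 5 h at 37 C, and luminescence is read after 30 min at room temperature.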

[17] = biological target: Peroxisome proliferator-activated receptor gamma (Homo sapiens) (UniProt P37231); test: qHTS assay to identify small molecule antagonists of the peroxisome proliferator-activated receptor gamma (PPARg) signaling pathway (AID 743191; calls by dose curve; also: series mostly up to about 63 µM; nearly all actives have a fitted effect of over 30% in size)
How it was run: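 GeneBLAzer PPARg UAS-bla HEK293H cells carrying a UAS-driven beta-lactamase reporter were plated at 3000 cells/well, preincubated 5 h at 37C, then given compound for 17 h at 37C; LiveBLAzer B/G FRET substrate was read after 1 h at room temperature.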

[18] = qHTS assay to identify small molecule antagonists of the peroxisome proliferator-activated receptor gamma (PPARg) signaling pathway - cell viability counter screen (AID 743194); also: nearly all actives have a fitted effect of over 55% in size; also: potency is read from the fitted curve at half-maximal effect
How it was run: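 PPARg-UAS-bla HEK293H cells were plated, rested 5 h at 37 C, then treated with compounds plus rosiglitazone (50 nM final) for 17 h at 37 C; viability was then read by CellTiter-Glo luminescence after 30 min at room temperature.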

[19] = biological target: Estrogen receptor (Homo sapiens) (UniProt P03372); test: qHTS assay to identify small molecule antagonists of the estrogen receptor alpha (ER-alpha) signaling pathway (AID 743069; active = well fitted curve in the direction sought with a large enough effect in the signal ratio in the repeat runs, not every such curve was filed as active; the % refers to the signal ratio)
How it was run: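 Screening used a UAS-driven beta-lactamase reporter integrated into HEK293 cells expressing ER-alpha, stimulated with 17beta-estradiol alongside test compounds over 18 hr at 37C; signal came from LiveBLAzer B/G FRET fluorescence.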
% is scaled to controls: 0 for no effect and ±100 for the full control effect.

O=S(=O)(O)c1ccc(N=Nc2c(O)ccc3ccccc23)cc1
active: Potency [1] 30.6 µM | Potency [6] 27.3 µM | Potency [7] 17.2 µM | Potency [8] 27.3 µM | Potency [9] 24.3 µM
inactive: outcome [2] | Potency [3] | Potency [4] | Potency [5] | Potency [10] | Potency [11]

O[C@@H]([C@H](O)[C@H](O)CBr)[C@H](O)CBr
inactive: Potency [1] | outcome [2] | Potency [3] | Potency [4] | Potency [5] | Potency [12] | Potency [6] | Potency [13] | Potency [7] | Potency [8] | Potency [9] | Potency [10] | Potency [14] | Potency [15] | Potency [16] | Potency [11]

O=[N+]([O-])c1ccc(F)c(Cl)c1
inactive: Potency [1] | outcome [2] | Potency [3] | Potency [6] | Potency [13] | Potency [7] | Potency [8] | Potency [9] | Potency [10] | Potency [17] | Potency [18] | Potency [14] | Potency [15] | Potency [16]

C[C@H]1NCc2cc(-c3ccc4c(=O)c(C(=O)O)cn(C5CC5)c4c3OC(F)F)ccc21
inactive: Potency [1] | outcome [2] | Potency [19] | Potency [4] | Potency [5] | Potency [12] | Potency [6] | Potency [13] | Potency [7] | Potency [8] | Potency [9] | Potency [10] | Potency [18] | Potency [14] | Potency [15]

Clc1nnc(Cl)c2ccccc12
inactive: Potency [1] | outcome [2] | Potency [19] | Potency [3] | Potency [4] | Potency [5] | Potency [13] | Potency [7] | Potency [10] | Potency [18] | Potency [15]

Oc1c(I)cc(Cl)c2cccnc12
inactive: Potency [1] | outcome [2] | Potency [6] | Potency [7] | Potency [9] | Potency [10] | Potency [16]
active: Potency [8] 944 nM and 61 µM | Potency [18] 4.36 µM and 5.96 µM | Potency [15] 68.5 µM
inactive and 27.3 µM (active): Potency [13]

C[C@@H](O)[C@H](N)C(=O)O
inactive: Potency [1] | outcome [2] | Potency [3] | Potency [6] | Potency [13] | Potency [7] | Potency [8] | Potency [9] | Potency [10] | Potency [18] | Potency [14] | Potency [15] | Potency [16] | Potency [11]

C=CCn1c(=O)n(CC=C)c(=O)n(CC=C)c1=O
inactive: Potency [1] | outcome [2] | Potency [3] | Potency [6] | Potency [13] | Potency [7] | Potency [8] | Potency [9] | Potency [10] | Potency [18] | Potency [14] | Potency [15] | Potency [16] | Potency [11]

COc1ccc(NC(=O)CC(C)=O)cc1
inactive: Potency [1] | outcome [2] | Potency [3] | Potency [6] | Potency [13] | Potency [7] | Potency [10] | Potency [18] | Potency [15] | Potency [16] | Potency [11]

CC(N=C(NC#N)Nc1ccncc1)C(C)(C)C (stereo unspecified)
inactive: Potency [1] | outcome [2] | Potency [3] | Potency [6] | Potency [7] | Potency [8] | Potency [9] | Potency [15] | Potency [16]

COc1cc(S(=O)(=O)O)c(C)cc1N=Nc1c(O)ccc2cc(S(=O)(=O)O)ccc12
active: Potency [1] 30.6 µM | Potency [6] 30.6 µM | Potency [7] 8.63 µM | Potency [9] 9.69 µM
inactive: outcome [2] | Potency [19] | Potency [3] | Potency [4] | Potency [8] | Potency [10] | Potency [17] | Potency [18] | Potency [14] | Potency [15] | Potency [16] | Potency [11]

[Cu+]
inactive: Potency [1] | outcome [2] | Potency [3] | Potency [4] | Potency [6] | Potency [9] | Potency [18] | Potency [15] | Potency [16]

CCCC[P+](C)(CCCC)CCCC
inactive: Potency [1] | outcome [2] | Potency [19] | Potency [3] | Potency [12] | Potency [6] | Potency [13] | Potency [7] | Potency [8] | Potency [9] | Potency [18] | Potency [14] | Potency [15]

Cc1cc(C(C)(C)C)cc(C)c1CC1=NCCN1
inactive: Potency [1] | outcome [2] | Potency [3] | Potency [4] | Potency [5] | Potency [12] | Potency [6] | Potency [13] | Potency [7] | Potency [8] | Potency [9] | Potency [10] | Potency [17] | Potency [18] | Potency [14] | Potency [15] | Potency [16] | Potency [11]

NC[C@H]1O[C@H](O[C@H]2[C@H](O[C@@H]3O[C@H](CO)[C@@H](O)[C@H]3O)C(O)[C@H](N)C[C@@H]2N)[C@H](N)[C@@H](O)[C@@H]1O (stereo partly specified)
inactive: Potency [1] | outcome [2] | Potency [3] | Potency [6] | Potency [13] | Potency [7] | Potency [10] | ratio activity, negative = inhibition [17] 1.19% [at 13.2 µM] | activation [14] 0.127% [at 8.36 µM] | viability change, negative = cytotoxic [15] -15.3% [at 8.36 µM] | activity change, negative = cytotoxicity [16] 4.74% [at 13.2 µM] | activation [11] 1.22% [at 13.2 µM]

C=C(C)c1cccc(C(=C)C)c1
inactive: Potency [1] | outcome [2] | Potency [19] | Potency [3] | Potency [4] | Potency [12] | Potency [13] | Potency [7] | Potency [8] | Potency [9] | Potency [10] | Potency [17] | Potency [18] | Potency [14] | Potency [15] | Potency [16] | Potency [11]

CC(C)CCCCCOC(=O)CCS
inactive: Potency [1] | outcome [2] | Potency [3] | Potency [4] | Potency [5] | Potency [12] | Potency [6] | Potency [13] | Potency [7] | Potency [8] | Potency [9] | Potency [10] | Potency [17] | Potency [16] | Potency [11]
